Assay results from ChEMBL document CHEMBL1961873, “Compounds: GSK PKIS; Assays: Nanosyn kinase panel” (2012).

How the values were obtained:
[1] = target: Leukocyte tyrosine kinase receptor (Homo sapiens) (UniProt P29376); conditions: at 1 µM;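 also: each value is the mean inhibition of LTK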
[2] = target: Tyrosine-protein kinase Lyn (Homo sapiens) (UniProt P07948); conditions: at 0.1 µM
[3] = target: Tyrosine-protein kinase Lyn (Homo sapiens) (UniProt P07948); conditions: at 1 µM
[4] = target: Tyrosine-protein kinase Lyn (Homo sapiens) (UniProt P07948); conditions: at 0.1 µM; remark: listed apart in the source
[5] = target: Tyrosine-protein kinase Lyn (Homo sapiens) (UniProt P07948); conditions: at 1 µM; remark: listed apart in the source
[6] = target: T1, Tyrosine-protein kinase Mer (Homo sapiens) (UniProt Q12866); conditions: at 0.1 µM
T1 sequence (whole entry): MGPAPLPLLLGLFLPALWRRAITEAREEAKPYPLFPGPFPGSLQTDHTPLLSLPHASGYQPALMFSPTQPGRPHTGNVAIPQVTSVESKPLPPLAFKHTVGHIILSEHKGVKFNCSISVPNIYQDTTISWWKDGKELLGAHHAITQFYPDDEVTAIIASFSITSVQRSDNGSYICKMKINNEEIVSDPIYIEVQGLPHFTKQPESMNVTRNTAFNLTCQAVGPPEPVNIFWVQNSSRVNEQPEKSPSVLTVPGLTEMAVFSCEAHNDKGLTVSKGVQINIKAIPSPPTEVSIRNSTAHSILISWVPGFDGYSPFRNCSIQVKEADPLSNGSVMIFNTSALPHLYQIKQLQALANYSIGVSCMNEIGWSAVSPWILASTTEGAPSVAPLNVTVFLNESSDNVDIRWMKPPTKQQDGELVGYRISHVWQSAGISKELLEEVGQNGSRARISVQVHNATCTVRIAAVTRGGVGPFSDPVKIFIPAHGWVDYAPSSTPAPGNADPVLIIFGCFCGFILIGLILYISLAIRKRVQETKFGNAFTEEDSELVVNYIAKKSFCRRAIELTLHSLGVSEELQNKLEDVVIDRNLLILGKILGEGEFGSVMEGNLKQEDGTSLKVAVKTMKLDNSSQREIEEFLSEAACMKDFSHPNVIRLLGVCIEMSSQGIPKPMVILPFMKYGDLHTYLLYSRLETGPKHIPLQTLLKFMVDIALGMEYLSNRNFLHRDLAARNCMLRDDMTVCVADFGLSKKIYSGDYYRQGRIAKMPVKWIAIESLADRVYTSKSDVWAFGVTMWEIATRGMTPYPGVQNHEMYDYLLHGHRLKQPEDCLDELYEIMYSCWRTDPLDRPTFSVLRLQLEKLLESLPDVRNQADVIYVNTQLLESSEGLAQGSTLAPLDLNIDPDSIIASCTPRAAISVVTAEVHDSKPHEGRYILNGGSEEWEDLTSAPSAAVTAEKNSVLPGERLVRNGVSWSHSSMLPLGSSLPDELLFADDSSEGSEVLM

[7] = target: T1, Tyrosine-protein kinase Mer (Homo sapiens); conditions: at 1 µM
[8] = target: Hepatocyte growth factor receptor (Homo sapiens) (UniProt P08581); conditions: at 0.1 µM
[9] = target: Hepatocyte growth factor receptor (Homo sapiens) (UniProt P08581); conditions: at 1 µM
[10] = target: T2, Muscle, skeletal receptor tyrosine-protein kinase (Homo sapiens) (UniProt O15146); conditions: at 0.1 µM;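 also: values are mean inhibition of MuSK from the GSK PKIS kinase screening panel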
T2 sequence (whole entry): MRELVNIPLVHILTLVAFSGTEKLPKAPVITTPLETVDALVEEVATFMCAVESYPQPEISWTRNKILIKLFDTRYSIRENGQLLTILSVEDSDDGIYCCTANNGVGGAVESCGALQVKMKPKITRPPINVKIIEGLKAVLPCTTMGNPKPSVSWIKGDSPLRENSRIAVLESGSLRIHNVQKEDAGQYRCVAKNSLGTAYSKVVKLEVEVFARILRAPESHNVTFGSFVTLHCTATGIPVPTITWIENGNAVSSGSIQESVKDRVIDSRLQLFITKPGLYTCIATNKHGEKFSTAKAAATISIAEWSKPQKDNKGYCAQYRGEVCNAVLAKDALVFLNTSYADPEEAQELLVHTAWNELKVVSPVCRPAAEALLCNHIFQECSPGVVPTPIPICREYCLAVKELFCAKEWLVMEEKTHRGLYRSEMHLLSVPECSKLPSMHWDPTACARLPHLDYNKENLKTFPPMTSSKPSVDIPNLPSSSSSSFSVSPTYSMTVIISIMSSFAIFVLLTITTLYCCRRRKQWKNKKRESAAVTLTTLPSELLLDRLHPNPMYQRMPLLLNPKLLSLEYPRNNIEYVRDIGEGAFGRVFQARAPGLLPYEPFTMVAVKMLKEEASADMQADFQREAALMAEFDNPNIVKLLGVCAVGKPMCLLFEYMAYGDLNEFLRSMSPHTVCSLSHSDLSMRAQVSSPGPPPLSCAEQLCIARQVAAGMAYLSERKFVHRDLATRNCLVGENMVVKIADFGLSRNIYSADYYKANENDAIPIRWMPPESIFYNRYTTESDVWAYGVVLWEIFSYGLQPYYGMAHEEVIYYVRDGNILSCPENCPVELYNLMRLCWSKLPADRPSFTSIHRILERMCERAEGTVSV

Sequence of Hepatocyte growth factor receptor (Homo sapiens) (P08581 whole entry): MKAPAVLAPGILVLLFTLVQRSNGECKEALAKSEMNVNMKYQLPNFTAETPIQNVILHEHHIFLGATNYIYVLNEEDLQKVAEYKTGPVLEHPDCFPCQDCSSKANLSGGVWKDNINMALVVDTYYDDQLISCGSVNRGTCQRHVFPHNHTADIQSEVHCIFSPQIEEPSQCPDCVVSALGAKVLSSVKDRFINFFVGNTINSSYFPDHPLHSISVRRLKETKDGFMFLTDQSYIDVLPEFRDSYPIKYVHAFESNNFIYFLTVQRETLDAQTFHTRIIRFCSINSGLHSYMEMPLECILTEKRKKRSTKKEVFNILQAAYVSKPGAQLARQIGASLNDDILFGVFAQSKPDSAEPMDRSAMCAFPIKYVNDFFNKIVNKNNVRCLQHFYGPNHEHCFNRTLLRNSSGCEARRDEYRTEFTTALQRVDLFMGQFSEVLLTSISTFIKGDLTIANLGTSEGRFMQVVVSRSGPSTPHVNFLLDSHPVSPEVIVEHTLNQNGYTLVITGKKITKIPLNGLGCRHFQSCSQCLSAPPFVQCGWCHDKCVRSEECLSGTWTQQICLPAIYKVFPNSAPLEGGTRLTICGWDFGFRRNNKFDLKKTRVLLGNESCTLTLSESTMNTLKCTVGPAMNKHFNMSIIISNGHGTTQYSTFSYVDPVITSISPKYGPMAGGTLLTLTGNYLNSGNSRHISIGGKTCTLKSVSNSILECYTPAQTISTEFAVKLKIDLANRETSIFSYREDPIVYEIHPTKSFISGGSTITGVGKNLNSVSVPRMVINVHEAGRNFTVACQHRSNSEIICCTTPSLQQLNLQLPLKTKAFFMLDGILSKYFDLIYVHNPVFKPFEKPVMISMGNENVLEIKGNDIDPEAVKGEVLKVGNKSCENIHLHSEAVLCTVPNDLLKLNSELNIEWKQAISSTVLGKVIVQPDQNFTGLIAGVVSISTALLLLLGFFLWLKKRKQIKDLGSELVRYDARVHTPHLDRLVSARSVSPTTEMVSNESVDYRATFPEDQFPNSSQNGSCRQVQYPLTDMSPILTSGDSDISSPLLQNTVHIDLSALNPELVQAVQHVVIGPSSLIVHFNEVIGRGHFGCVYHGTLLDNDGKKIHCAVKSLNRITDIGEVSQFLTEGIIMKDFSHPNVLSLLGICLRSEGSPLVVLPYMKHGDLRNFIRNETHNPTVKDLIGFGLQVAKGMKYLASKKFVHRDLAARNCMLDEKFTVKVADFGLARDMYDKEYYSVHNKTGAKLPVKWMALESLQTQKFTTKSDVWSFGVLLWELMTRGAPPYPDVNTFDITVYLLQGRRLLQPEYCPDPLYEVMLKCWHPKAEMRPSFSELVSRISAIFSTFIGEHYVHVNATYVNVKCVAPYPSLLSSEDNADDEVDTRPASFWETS
Sequence of Tyrosine-protein kinase Lyn (Homo sapiens) (P07948 2-512 limits assumed): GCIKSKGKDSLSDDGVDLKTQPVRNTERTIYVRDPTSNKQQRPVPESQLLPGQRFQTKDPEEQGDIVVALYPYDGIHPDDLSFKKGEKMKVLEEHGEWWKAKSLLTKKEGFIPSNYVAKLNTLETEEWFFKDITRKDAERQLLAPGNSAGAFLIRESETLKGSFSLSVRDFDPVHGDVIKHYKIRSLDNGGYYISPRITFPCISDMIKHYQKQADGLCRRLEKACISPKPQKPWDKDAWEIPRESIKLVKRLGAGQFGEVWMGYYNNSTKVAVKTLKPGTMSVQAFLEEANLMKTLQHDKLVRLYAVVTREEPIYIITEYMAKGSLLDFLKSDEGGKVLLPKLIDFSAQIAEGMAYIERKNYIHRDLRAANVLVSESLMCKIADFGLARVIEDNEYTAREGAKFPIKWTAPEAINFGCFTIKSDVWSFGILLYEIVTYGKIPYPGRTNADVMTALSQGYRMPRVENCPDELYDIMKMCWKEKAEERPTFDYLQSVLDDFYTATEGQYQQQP
Sequence of Leukocyte tyrosine kinase receptor (Homo sapiens) (P29376 whole entry): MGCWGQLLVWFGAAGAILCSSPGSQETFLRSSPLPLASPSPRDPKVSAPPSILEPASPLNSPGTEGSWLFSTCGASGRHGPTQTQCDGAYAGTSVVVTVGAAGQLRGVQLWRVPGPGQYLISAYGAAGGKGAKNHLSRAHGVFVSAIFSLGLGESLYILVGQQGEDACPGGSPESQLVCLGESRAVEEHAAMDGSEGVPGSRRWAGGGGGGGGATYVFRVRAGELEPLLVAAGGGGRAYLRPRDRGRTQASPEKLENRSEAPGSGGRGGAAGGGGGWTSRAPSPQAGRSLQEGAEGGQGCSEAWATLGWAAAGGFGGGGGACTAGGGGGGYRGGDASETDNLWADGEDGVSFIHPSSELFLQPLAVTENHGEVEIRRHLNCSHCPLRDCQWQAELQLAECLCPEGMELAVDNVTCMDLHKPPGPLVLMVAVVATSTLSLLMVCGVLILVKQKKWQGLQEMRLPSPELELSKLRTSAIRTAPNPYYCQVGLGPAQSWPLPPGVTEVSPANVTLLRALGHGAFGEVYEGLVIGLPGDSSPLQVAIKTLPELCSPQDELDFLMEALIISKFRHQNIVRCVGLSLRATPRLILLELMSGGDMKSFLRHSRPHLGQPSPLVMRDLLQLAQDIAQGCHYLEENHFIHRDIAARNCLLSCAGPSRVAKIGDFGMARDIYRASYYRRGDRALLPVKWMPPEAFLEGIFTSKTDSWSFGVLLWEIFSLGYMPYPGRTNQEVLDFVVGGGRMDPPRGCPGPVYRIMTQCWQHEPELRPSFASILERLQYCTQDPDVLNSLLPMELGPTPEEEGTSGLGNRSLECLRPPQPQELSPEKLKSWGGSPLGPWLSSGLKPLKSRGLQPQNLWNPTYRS

SMILES	inhibition [1] [%]	inhibition [2] [%]	inhibition [3] [%]	inhibition [4] [%]	inhibition [5] [%]	inhibition [6] [%]	inhibition [7] [%]	inhibition [8] [%]	inhibition [9] [%]	inhibition [10] [%]
c1cc(-c2cnn3nc(N4CCOCC4)ccc23)nc(NC2CC2)n1	6.33	3.58	2.39	2.01	3.12	1.15	6.24	-2.37	2.41	4.2
Cc1ccc(O)cc1Nc1ccnc2cc(-c3ccccn3)ccc12	49.7	72.8	94.3	65.2	91.9	1.35	4.24	11.7	5.41	3.21
CC(=O)Nc1cccc(C#Cc2cncnc2Nc2ccc(OCc3cccc(F)c3)c(Cl)c2)c1	0.9	1.26	1.6	1.1	0.14	1.62	2.65	4.11	1.83	2.39
CC(C)(CO)CNC(=O)c1ccc2c(c1)/C(=N/Nc1ccc(S(N)(=O)=O)cc1)C(=O)N2	-1.87	-1.12	9.87	-1.58	8.71	-2.26	1.33	9.65	9.33	3.03
COc1cc2c(cc1Nc1nc(Nc3ccsc3C(N)=O)c3cc[nH]c3n1)N(C(=O)CN(C)C)CCC2(C)C	96.3	4.53	4.24	2.04	2.4	3.14	16.1	5.6	23.1	14.8
Clc1ccc(-c2nn3ncccc3c2-c2ccnc(Nc3ccccc3)n2)cc1	3.81	7.57	40.7	4.2	35.4	0.11	6.33	4.95	4.06	1.49
Cc1ccc2c(-c3ccnc(Nc4ccccc4)n3)c(-c3ccc(F)cc3)nn2n1	2.78	10.8	50.1	8.55	44.4	3.07	23.9	1.64	8.18	3.5
[O-][S+]1CCN(Cc2ccc(-c3ccc4ncnc(Nc5ccc(OCc6cccc(F)c6)c(Cl)c5)c4c3)o2)CC1	7.31	6.15	8.63	5.42	7.66	2.54	31	11.9	10.6	3.52
Fc1ccc(-c2nn3ccccc3c2-c2ccncc2)cc1	0.03	0.64	6.12	0.28	4.71	1.48	2.6	-1.86	3.37	3.06
CCn1c(-c2nonc2N)nc2c(C#CC(C)(C)O)nc(OC[C@H](N)c3ccccc3)cc21	17.1	4.19	4.52	2.36	4.2	5.78	3.59	6.32	1.76	0.54
CNC(=O)c1cc(-c2ccc(F)cc2)cc(-c2ccc(S(=O)(=O)N3CCCC3)cc2)c1N	3.29	2.72	2.56	1.59	1.39	0.74	2.3	3.93	5.04	2.8
NC(=O)c1sc(-n2cnc3ccc(C(F)(F)F)cc32)cc1OCc1ccccc1Br	3.98	5.8	6.03	2.92	3.3	1.71	1.36	3.13	-0.12	4.43
CCCN(CCS(C)(=O)=O)Cc1ccc(-c2ccc3ncnc(Nc4ccc(OCc5cccc(F)c5)c(Cl)c4)c3c2)o1	5.18	4.64	7.93	2.71	6.38	4.13	7.18	2.91	5.26	3.54
N#Cc1c(NC(=O)CN2CCOCC2)sc2c1CCCC2	4.38	4.72	7.89	2.92	5.26	1.87	4.98	7.91	13	2.41
CCn1c(-c2nonc2N)nc2ccccc21	1.66	3.33	2.16	2.02	0.98	-0.11	1.81	5.36	2.36	3.36
c1ccc(COc2ccc(Nc3ncnc4ccc(-c5ccco5)cc34)cc2)cc1	1.92	1.51	2.5	1.39	1.94	1.57	12.7	7.46	2.85	0.09
COc1cc(Nc2nccc(Nc3ccc4c(C)n[nH]c4c3)n2)cc(OC)c1OC	33.3	49.6	87.4	44.5	85.6	3.5	14.4	1.57	12.3	21.3

SMILES	inhibition [1] [%]	inhibition [2] [%]	inhibition [3] [%]	inhibition [4] [%]	inhibition [5] [%]	inhibition [6] [%]	inhibition [7] [%]	inhibition [8] [%]	inhibition [9] [%]	inhibition [10] [%]
CNC(=O)c1cncc(/C=C/c2ccccc2Cl)c1	1	1.6	11.3	1.83	8.12	3.56	2.42	3.72	4.48	0.71
Nc1nc(-c2ccc(F)cc2)c(-c2ccc3ncccc3n2)s1	7.86	9.43	39.4	7.37	33	2.57	5.56	4.07	10.1	3.45
COc1cccc(-c2c[nH]c3c(N/N=C/c4ccncc4)ncnc23)c1	2.09	40.1	83.3	33.8	81.8	2.09	15.7	4.89	27.3	13.4
COc1cccc(-n2ncc3c(N/N=C/c4ccc(F)cc4)ncnc32)c1	3.69	19.6	48.7	14.6	43.9	3.7	5.19	2.87	16.6	3.89
c1ccc(-c2nc3n(c2-c2ccc4c(c2)OCO4)CCC3)nc1	0.36	1.78	2.26	0.94	0.92	1.83	0.66	2.27	-1.42	0.55
Nc1nc(-c2cccc(Cl)c2)c(-c2ccc3ncccc3n2)s1	6.22	7.27	16.1	5.14	13.2	2.09	7.21	6.65	7.33	2.01
CCOc1ccc2c(-c3ccnc(Nc4cccc(C(F)(F)F)c4)n3)cnn2n1	1.96	4.33	4.33	3.97	3.17	0.97	3.35	3.01	3.51	2.25
CN1CCC(n2cnc(-c3ccc(F)cc3)c2-c2ccnc(N)n2)CC1	4.69	1.99	10.1	1.43	6.85	0.51	6.73	2.36	0.93	0.53
CCN(CC)S(=O)(=O)c1ccc(OC)c(Nc2ncc(-c3ccccc3)o2)c1	-0.4	4.63	34.8	4.28	28.9	0.62	2.09	3.7	4.3	-2.42
NS(=O)(=O)c1ccc(N/N=C2\C(=O)Nc3ccc4ncccc4c32)cc1	10.1	8.74	44.3	6.92	40	1.59	17.5	4.71	19.4	11.3
CN(C)CCOc1ccc(-c2nc(-c3ccncc3)c(-c3ccc4c(c3)CC/C4=N\O)[nH]2)cc1	8.56	6.26	8.56	2.81	6.8	0.89	4.76	3.76	13.3	2.95
CC1=C(C(=O)Nc2cc(Cl)c3[nH]ncc3c2)C(c2ccc(C(F)(F)F)cc2)CC(=O)N1 (stereo not given)	3.88	5.29	10.9	3.46	9.12	1.72	0.92	0.14	4.94	50.2
CS(=O)(=O)CCNCc1ccc(-c2ccc3ncnc(Nc4ccc(OCc5ccccc5)c(C(F)(F)F)c4)c3c2)o1	3.64	4.35	10.4	2.65	2.28	-0.65	1.81	0.49	5.8	1.44
COc1ccc(-c2oc3ncnc(N)c3c2-c2ccc(NC(=O)Nc3cc(C(F)(F)F)ccc3F)cc2)cc1	11.2	48.4	94.8	43.3	93.2	11.7	66.5	9.34	63.2	96.6
CNC(=O)c1cccc(C#Cc2cncnc2Nc2ccc(OCc3cccc(F)c3)c(Cl)c2)c1	0.16	3.69	5.89	2.02	2.83	1.54	2.26	3.13	5.11	-0.28
COc1cc(N2CCN(C(C)C)CC2)ccc1Nc1nc(Nc2ccc(F)cc2C(N)=O)c2cc[nH]c2n1	96	2.75	2.96	1.54	1.29	4.46	8.43	7.18	0.66	1.72
COC(=O)Nc1nc2ccc(S(=O)(=O)c3ccc(NC(=O)Nc4cc(C(F)(F)F)ccc4F)cc3)cc2[nH]1	0.53	3.86	3.43	1.56	3.05	0.88	4.05	-2.38	0.66	2.5
